Results on 40 sequences are retold here after the supplement of paper PMC6555819.

This test has as its system VDR:RXRa (NR concentration 270 nM, RXRa partner concentration 90 nM). The test is described as follows: PBM binding z-score (relative to random genomic background probes); higher = stronger binding; sequences stand for … in GC…GCGATTGACAGCGTAGAATGAAGG
Here is the method: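 Protein-binding microarray (Agilent 4x180K custom design, double-stranded 60-nt probes: 5' GC cap, 34-nt variable region, 24-nt constant primer region; full probe sequence given). Purified or IVT nuclear receptor:RXRα heterodimers (3:1 NR:RXRα, mostly 270:90 nM) or homodimers were incubated for 1 h in PBS with 2% milk and no ligand, then detected with Alexa488 antibodies. Fluorescence from o1-orientation probes (~5 replicates averaged) was converted to z-scores against 500 random hg19 background probes. Variable regions are seed direct-repeat (DR0–DR5) sites, all their single-nucleotide variants and half-site ablations.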
In turn, CCGAGTAGGTTATGGGGCAGTCAGGCAACGGTGA had a PBM binding z-score of -0.397.
In the case of AATACAGGGTCATCGTAGGCAAGAGTACGCACAG it was 5.23; in that of CCAGACAGGTGAAAGGTAAATCAGTCTGGTACGC, 0.701; in that of AGAATGAGATTAAGATCAGGGAAACAGAATACAT, -0.149.
TCGAGTTGGTCACGGAGGTCACACACGACGGGTA returned a PBM binding z-score of 5.91.
CAAACTAGGTGAAGAGGTCAAAGTCCGCTTCCCG returned a PBM binding z-score of 4.67.
In the case of CCTACTGGGCCACGAAAGGTCATTGCTTCAGTGA it was 4.23.
In the case of TGGATGAGGTTAAAGATCAGGGAACGTGGCGTCG it was 2.32; in that of TCTCGGAGGACACGAAGCTCAGAGCTTTCCAGAG, -0.415.
In the case of GCGGCTGGGGCATCAGCAGGTTACCATAACTTAA it was -0.259.
In the case of AGAATCAGGTTATTAAGATCAGGGAATTGCGGTC, the PBM binding z-score was 1.08.
In the case of CGTCCAAGGTCAATGCTAGGTAAGTGAAAGCATT it was 3.62; in that of CAAACTACGTCACCGGAAGGTCAAAGTCCGCATG, 3.23.
In the case of TCGAGTAGGTTACCAATGGGGCATTCACCTTTCT it was 0.284.
In the case of CGTCAAAGTTCAAGGTAACGTACCAGAAAGCAGC it was 3.87.
As for GGAACGAGAGCAAAGTTGATAGCATCTGTCGACG, the PBM binding z-score was -0.413.
In the case of ACTGGCAGGCCAAGTTTGGGTCACTCAAACAAAG it was 0.456; in that of ACTAGCAGGCCAAGATTGGGTCACTCAAACAAAG, 0.16.
To CAAACTAGGTCAAGGTCAAAGTGGGTTTGTGCCA belongs 5.74.
In the case of CGTCCAAGGTCAGAGAGGACAGTGAATGCCGAGT it was 5.85; in that of TCTAGTTGGTCACGGACGTCACACACGACGGGTA, 0.743.
With GCTAGTTGGTCAGTAAAAGGTCACTCACCGGTCG, the PBM binding z-score came to 3.51.
In the case of GTTCGGAGGACAAGGTCAGAGCTTTGTCCGTAGA it was 1.42; in that of CAAACTAGGTCAAGGCCAAAGTCGGTTTGTGCCA, 1.84; in that of CGAACTAGGTCATAGACAGGACAGTGAATAGTAA, 1.78.
To CCTACTGGGCCATTCAGAGGTCTTTGATCATATG belongs -0.301; to AGGATGAGGTTAAGATCAGGGAAACAGAATACAT, 1.39; to GCTATTAGTTGAAACGGCAACCGAATGATTCTCG, -0.413.
With ATCTCTAGGTAACCAAGCTCAGTGAATGCCGAAC, the PBM binding z-score was -0.169.
To CAAACTAGGTTACAGAGGTCAAAGTCCGTGCGTA belongs 7.06; to CCTACTGGGCCATCAGGCCATTGATATCAACGTT, -0.292; to TTACCAAGGTGAGCTGAGTTCGTTGATCCAACTC, 4.86.
In the case of GCGACTGGGGCATCTGCAGGTTACCATAACTTAA it was -0.144; in that of AGAATGAGGTTATACGTACATCAGGGAAGAAAGT, 1.67; in that of ATCGAAAGGTCGATGTGAGTATAGAGAAAGGGAA, 1.97.
In the case of TTACCAAGGTGAAGGTCGTTGTTCCCTCTGTAGA, the PBM binding z-score was found to be 1.26.
In the case of CCTGGCAGGCCAATCTGGGTCACTCAAGGCTTGA it was 0.406.
To CCGACTGGGGCATAAGGTCACCATAAGCCAGCCC belongs 3.15; to TGTCAAAGTTCAAAGGTAACGTACGTATCCACAC, 5.05; to GGTGCTAGGTCAACTGATGGTCAGCTAAAGCTCG, 1.89.
